# SMN2 splice up: qHTS Assay for Enhancers of SMN2 Splice Variant Expression | HEK293 SMN2-luciferase splicing reporter, luminescence, 30-36 h | Potency, µM (doses to about 46.1 µM), for the others: top-dose activity change, positive = activation, actives largely listed as activators | hit rate 2.8% among 210,000; also: % of control where 0% means no effect; nearly all actives have a fitted effect of over 55% in size
#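 HEK293 cells carry an SMN2 […]–luciferase reporter in which exon 7 inclusion puts luciferase in frame. Cells were plated 10-12 h before compound addition, then incubated 30-36 h at 37C. ONE-Glo luminescence was read; sodium butyrate at 4.5 mM final served as control.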
# Rab9 promoter act: qHTS Assay for Rab9 Promoter Activators. Huh7 Rab9 promoter-luciferase reporter, luminescence, 24 h. Potency, µM (top dose mostly 9.22 µM), without a hit: at the top dose activation, negative = inhibition, most hits filed as activators. hit rate 2.8% among 320,000; also: % of control where 0% means no effect; nearly all actives have a fitted effect of over 60% in size
#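 Cells were plated at 1500 per well in reduced-serum medium with 10% FBS and left 2 h. Compound in DMSO was then added for 24 h at 37 °C. Reporter signal was read by luminescence after 10 min with luciferase detection reagent.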
# ELG1 genotoxic: qHTS screen for small molecules that induce genotoxicity in human embryonic kidney (HEK293T) cells expressing luciferase-tagged ELG1; HEK293T ELG1-luciferase reporter, luminescence, 16 h; Potency, µM (doses to about 46 µM), inactives show top-dose activity change, positive = activation, usual class: activators; hit rate 1.3% among 330,000; also: % of control where 0% means no effect; nearly all actives have a fitted effect of over 60% in size
#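 Genotoxicity was scored as increased ELG1-luciferase reporter signal, measured by ONE-Glo luminescence (30 min, room temperature). Compound or vehicle exposure of the HEK293T reporter cells lasted 16 hr at 37°C.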
# FLuc modulator: qHTS profiling assay for firefly luciferase inhibitor/activator using purifed enzyme and Km concentrations of substrates (counterscreen for miR-21 project); Potency, µM (highest dose often 57.5 µM), inactives show at the highest dose activity change, negative = inhibition, hits mostly inhibitors; AID 588342, 2011; purified FLuc, Km substrates, luminescence inhibition; hit rate 6.9% among 360,000;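 also: plate controls were vehicle for no effect and reference inhibitor for full effect; nearly all actives have a fitted effect of over 55% in size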
# Target sequence (P08659 whole entry, looked up): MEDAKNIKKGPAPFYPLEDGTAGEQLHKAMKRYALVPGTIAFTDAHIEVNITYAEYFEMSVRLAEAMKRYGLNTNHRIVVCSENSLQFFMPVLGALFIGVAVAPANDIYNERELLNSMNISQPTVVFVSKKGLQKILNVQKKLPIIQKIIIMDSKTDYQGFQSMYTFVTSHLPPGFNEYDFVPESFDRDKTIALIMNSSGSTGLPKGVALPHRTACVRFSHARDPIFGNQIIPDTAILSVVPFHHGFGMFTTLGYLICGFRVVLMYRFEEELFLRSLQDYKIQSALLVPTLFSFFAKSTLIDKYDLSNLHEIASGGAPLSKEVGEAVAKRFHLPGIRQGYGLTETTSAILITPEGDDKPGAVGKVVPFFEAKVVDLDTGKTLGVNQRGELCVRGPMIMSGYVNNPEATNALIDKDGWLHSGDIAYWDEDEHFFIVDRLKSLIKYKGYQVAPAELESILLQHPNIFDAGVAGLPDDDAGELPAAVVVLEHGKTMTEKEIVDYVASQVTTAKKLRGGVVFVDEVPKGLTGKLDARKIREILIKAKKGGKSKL
#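 Biochemical qHTS of compounds, final roughly 60 µM downward over six points, against 10 nM purified firefly luciferase using Km concentrations of substrates (10 uM D-luciferin, 10 uM ATP) in Tris acetate pH 7.5 buffer; luminescence output.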
# NPC1 prom act: qHTS Assay for NPC1 Promoter Activators | Huh7 NPC1 promoter luciferase reporter, 24 h | Potency, µM (doses to about 9.22 µM), inactives show at the highest dose activation, most hits filed as activators | hit rate 2.4% among 320,000 | AID 485313, 2010; also: % of control where 0% means no effect; nearly all actives have a fitted effect of over 60% in size
#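 Quantitative HTS used a cell-based reporter: Huh7 cells stably bearing the NPC1 promoter upstream of luciferase were treated with compounds for 24 h, and promoter activation was read as luminescence.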
# Luc counter: Counterscreen for Luciferase (Kinase-Glo TM) Inhibition; Luciferin 4-monooxygenase (Photuris pensylvanica), Q27757; Potency, µM (series often up to 38.3 µM), for inactives: at the top dose activity change, negative = inhibition, hits mostly inhibitors; Kinase-Glo luciferase, ATP luminescence, 8 min; hit rate 0.28% among 200,000; also: % is scaled to controls: 0 for no effect and ±100 for the full control effect; nearly all actives have a fitted effect of over 60% in size
#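 Light output from Kinase-Glo luciferase with luciferin and 10 uM ATP in 50 mM imidazole pH 7.2, KCl, MgCl2, Tween 20, BSA; compound pin-delivered, 8-min ambient incubation, then luminescence read.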
# Numbers without * were called inactive; ? = inconclusive; nt = no result given; ! = a repeat was not active; [ ] = another dose, or the depositor's remark. Sampled rows, rich in hits. Any-hit rate of the full collection: about 7.5%. Calls follow the shape of the dose curve; as a rule, active = well fitted curve in the direction sought with a large enough effect; inconclusive = small, poorly fitted or top-dose-only effect, or another doubt; inactive = no such curve, though single readings can be large; an effect the other way counts as inactive or inconclusive. Potency is read from the fitted curve at half-maximal effect.
SMILES,SMN2 splice up,Rab9 promoter act,ELG1 genotoxic,FLuc modulator,NPC1 prom act,Luc counter
CCCCn1c(=O)n(-c2cc(OC)ccc2OC)c(=O)c2c3c(sc21)CN(C(C)=O)CC3,28%,nt,nt,1%,nt,nt
O=C(COC(=O)C1CCC1)c1c[nH]c2ccccc12,nt,2%,1%,11µM*,-1%,nt
CCN(CC)CCCNC(=O)CCCn1ncn2c(cc3occc32)c1=O,-3%,nt,nt,-2%,nt,nt
COc1ccc2nc(NC(=O)Cc3cccs3)sc2c1,10%,2.8µM*,6.5µM*,12µM*,2.8µM*,-4%
O=C(COC(=O)c1ccc(OC(F)F)cc1)NCc1cccs1,nt,nt,2%,nt,nt,nt
O=C(Oc1cccc([N+](=O)[O-])c1)N1CCCCC1,-9%,-4%,3%,-5%,-1%,0%
O=C(CSc1ccccn1)c1ccc2c(c1)OCO2,11µM*,2.5µM*,4.6µM*,11µM*,3.5µM*,?
C=C(C)CN=C1NN=C(c2cc(C)n(-c3ccc(C)cc3)c2C)CS1,?,?,0%,8.5µM*,?,1%
CCCCCCC[C@@H](C/C=C/CCC(=O)N(C)C/C(=C/Cl)C/C(=C\C(=O)N1C[C@H](O)CC1=O)OC)OC,nt,nt,-11%,nt,nt,nt
CCC(=O)NCCc1nc2cc(NC(=O)c3ccco3)ccc2n1C,nt,?,?,17µM*,?,nt
Cc1ccc(CNC(=O)CCC(=O)N2CC3CCCN3c3ccccc32)cc1 (stereo unspecified),nt,nt,nt,0%,nt,nt
CCC(/C=C1\Sc2ccc(OC)cc2N1CC)=C\c1sc2ccc(OC)cc2[n+]1CCCS(=O)(=O)[O-],nt,-9%,-8%,?,-9%,10µM*
CNc1ccccc(C(=O)/C=C/c2ccccc2OC)c1=O,-24%,2%,-5%,21µM*,1%,-5%
O=C(Nc1cccc([N+](=O)[O-])c1)c1cnccn1,19%,1%,1%,-2%,6%,1%
CCN1C(=O)c2ccc(C(=O)Nc3nccs3)cc2C1=O,2%,-3%,0%,?,0%,0%
Cc1ccc(C)c(NC(=S)N2CCC(NC(=O)c3ccccc3)CC2)c1,nt,10%,-1%,4%,-1%,nt
CCOc1ccc(N=C(/C(C(=O)C(=O)N2CCOCC2)=C(\O)c2ccccc2)c2ccccc2)cc1,13µM*,?,?,?,?,-8%
Cc1cccc(-c2ccc3ncnc(NCc4cccc(F)c4)c3c2)c1,nt,-4%,nt,-27%,-3%,nt
CCOC(=O)c1c(C)[nH]c(N=Nc2ccccc2C)c1C,19%,?,23µM*,15µM*,28%,-4%
N#Cc1ccc(-c2csc(NC3=NCCCCC3)n2)cc1,?,24%,14%,?,13%,0%
CCOC(=O)c1ccc2nc(NC(=O)C(C)C)sc2c1,11µM*,3.5µM*,?,9.5µM*,1.1µM*,-1%
C=C1C=C(C(F)F)n2ncc(C(=O)Nc3ccc(C(C)CC)cc3)c2N1 (stereo unspecified),nt,nt,nt,0%,nt,nt
COc1ccccc1Nc1cc(C(=O)NCc2cccnc2)c2ccccc2n1,nt,4%,0%,8.5µM*,-2%,nt
Cc1cc(C)nc(Nc2ccccc2Br)n1,-1%,0%,5%,-14%,2%,0%
Cc1cc(C)cc(NC(=O)C2CCCN(c3ncccn3)C2)c1 (stereo unspecified),nt,-1%,-10%,-2%,-2%,nt
SMILES,SMN2 splice up,Rab9 promoter act,ELG1 genotoxic,FLuc modulator,NPC1 prom act,Luc counter
CN1c2ccccc2C(=O)/C(=C\Nc2ccc(F)cc2)S1(=O)=O,nt,-1%,-2%,12µM*,-6%,nt
CCn1c(Cn2nnc(-c3ccccc3)n2)nnc1SCC(=O)Nc1ccc(C(C)=O)cc1,14%,24%,14%,19µM*,?,-8%
Cc1cc(C)c2c(N)c(C(=O)NC3CCCC3)sc2n1,11%,24%,10%,?,7%,-2%
Cc1ccc(-c2noc(-c3cccs3)n2)cc1,13µM*,0.79µM*,0.65µM*,0.6µM*,2.8µM*,?
O=C(/C=C/c1ccccc1Cl)N1CCCN(C(=O)/C=C/c2ccccc2Cl)CC1,5%,12%,1%,19µM*,-1%,-4%
c1ccc2c(Nc3nc4c(s3)CCCC4)cccc2c1,?,3.5µM*,?,4.8µM*,?,-13%
COc1ccc(C(=O)Nc2ccc(NC(=O)c3cccs3)cc2)cc1OC,-3%,nt,nt,0%,nt,nt
CC(C)Cc1nn2c(=O)cc(COC(=O)c3ccc(NC(=O)C4CCCCC4)cc3)nc2s1,nt,nt,nt,-4%,nt,nt
O=C(Nc1ccc2c(c1)OCCO2)N1CCN(c2ccc(F)cc2)CC1,-50%,-6%,20%,-16%,6%,2%
CC(C)(C)c1ccc(Cn2ccc(-c3ccc4c(c3)OCO4)n2)cc1,4%,12%,1%,27µM*,8%,-3%
CNC(=O)c1c(NC(=O)/C=C/c2ccccc2Cl)sc2c1CCC2,nt,nt,nt,9.5µM*,nt,nt
CCCC(=O)Nc1nc2ccc(NC(=O)c3ccccc3F)cc2s1,nt,-12%,-2%,-22%,-30%,-2%
CC(C)Sc1ncc(Cl)c(C(=O)N(Cc2ccc(F)cc2)C2CCS(=O)(=O)C2)n1 (stereo unspecified),6%,nt,nt,4%,nt,nt
O=C(Oc1coc(CSc2ncccn2)cc1=O)c1ccccc1[N+](=O)[O-],5%,3%,-16%,6.7µM*,-5%,?
CCC(C)(C)NC(=O)CN(C(=O)CCC(=O)Nc1nccs1)c1ccc2c(c1)OCCO2,nt,-1%,?,0%,0%,nt
Cc1ccnc(NC(=O)c2ccc(Cl)c(S(=O)(=O)N3CCCCC3)c2)c1,nt,13%,-2%,nt,4%,nt
O=C(c1ccccc1)c1c[nH]c2cc3c(cc2c1=O)OCO3,17%,1%,6%,0%,-7%,-2%
O=C(N/N=C/c1ccncc1)c1cc2ccccc2cc1O,nt,12%,?,7.6µM*,0%,nt
CC(Nc1ncnc2c1cnn2-c1cccc(Cl)c1)c1ccccc1 (stereo unspecified),nt,nt,nt,24µM*,nt,nt
Nc1c(-c2cccc(Cl)c2)cnn1-c1ccccc1,nt,?,18%,17µM*,?,nt
CCOc1ccc(-c2cnc3ccccc3n2)cc1,nt,4%,0.52µM*,0.17µM*,?,nt
c1ccc(-c2noc(CC3CCCCC3)n2)cc1,16%,?,?,9.5µM*,18%,-3%
